High-throughput results: PubChem, National Center for Advancing Translational Sciences (NCATS)
An excerpt weighted towards active compounds, which were near 21% of everything screened.
Shiga toxin inh – inhibitors of Shiga toxin in Vero cells. Vero cells, Shiga toxin protein synthesis inhibition reporter. inhibition, % at 38.7 µM. 290,000 tested, 9.2% active; in the data active = inhibition mostly above about 28%, no sharp cut-off; inactive = mostly below about 43%
Cycloheximide cs – affects cycloheximide protein synthesis inhibition readout, counter-screen | max response, % | 300,000 tested, 12% active | cell reporter, cycloheximide protein synthesis inhibition counterscreen | AID 2314; in the data active = max response mostly above about 13%, no sharp cut-off; inactive = mostly below about 14%; note: read at 38.3 µM for the half of the compounds with a filed dose
Pf growth 96h – P. falciparum growth inhibition at 96 hour, primary screen for plastid delayed-death inhibitors. 320,000 tested, 6.9% active. AID 504834. P. falciparum luciferase reporter growth, 96 h. Potency, µM (titrated, usually from 28.7 µM), usual class: inhibitors
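Two-generation exposure (96 h) targets delayed-death phenotype. Reporter parasites carrying integrated firefly luciferase, in red cells at 2% hematocrit and 0.05% parasitemia final, kept at 37 C, 5% CO2; luminescence loss indicates inhibition.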
Pf growth 48h – inhibits P. falciparum growth in the first generation, 48 h; P. falciparum luciferase growth in erythrocytes, 48 h; Potency, µM (doses to about 28.7 µM), actives largely listed as inhibitors; 310,000 tested, 5.9% active; AID 504832
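Firefly luciferase activity from engineered P. falciparum reports growth; inhibitors lower the luminescent signal. Cultures contained 2% hematocrit erythrocytes at 0.1% final parasitemia.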
NS1 inh – inhibitors of influenza NS1 protein function; 270,000 tested, 0.4% active; AID 2326; Potency, µM (series often up to 46.1 µM); calls by dose curve; note: actives are rising curves; nearly all actives have a fitted effect of over 50% in size
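In this qHTS, NS1 from influenza A is expressed in budding yeast, where it slows growth. Cells are switched from glucose to 2% galactose medium (pH 6.0, -URA), treated with compound, and growth recovery is read at OD600.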
Of the large screens only hits and unclear results are named; the others gave an inactive call. Unless noted, calls come from the whole dose curve; as a rule, active = well fitted inhibition curve with a large enough effect; inconclusive = small, poorly fitted or top-dose-only effect, or another doubt; inactive = no such curve, though single readings can be large or run the other way.

COc1ccc(-c2noc(CN(C(=O)c3ccc4c(c3)OCO4)C(C)C)n2)cc1OC	Pf growth 48h inconclusive (no result: Shiga toxin inh, Cycloheximide cs, NS1 inh)
CCCC1CC(CCc2ccccc2)OS(=O)(=O)N1 (stereo unspecified)	none
C[C@@H](NC(=O)c1coc(=O)c(Br)c1)c1ccccc1	Cycloheximide cs 20
Cc1ccc(C)c(S(=O)(=O)N2C(=S)NC(=O)C2C(C)C)c1 (stereo unspecified)	none (no result: Pf growth 96h)
O=C(CSc1ncnc2c1cnn2-c1ccccc1Cl)N1CCN(C(=O)c2ccco2)CC1	Pf growth 96h 7.38µM
O=C(COc1ccc(Cl)cc1)NCc1nnc(SCC(=O)N2CCCC2)o1	none (no result: NS1 inh)
COc1ccc(NC(=O)c2cc3ccc(O)cc3o/c2=N\O)cc1	Cycloheximide cs 15.3
Cc1ccc(Cn2nc(C)c(C(=O)N3CCN(S(=O)(=O)/C=C/c4ccccc4)CC3)c2C)cc1	Pf growth 96h 3.3µM, Pf growth 48h 6.6µM (no result: Shiga toxin inh, Cycloheximide cs, NS1 inh)
O=C(Nc1cnccn1)c1ccc(Cl)cc1	Shiga toxin inh 58.3 (no result: Pf growth 48h)
Cc1nc2ccc(NC(=O)CSc3nnc(C)s3)cc2[nH]1	Pf growth 96h inconclusive
Cc1ccc2occ(/C=N/NC(=O)c3ccccc3Br)c(=O)c2c1	Pf growth 96h 4.7µM
CN1CCc2ccccc2CC1=O	Pf growth 96h inconclusive
COCCNc1oc(/C=C/c2ccccc2OC)nc1S(=O)(=O)c1ccccc1	Pf growth 96h 7.4µM, Pf growth 48h 9.3µM
O=C(Nc1ccc([N+](=O)[O-])cc1)Nc1ccc(Cl)cc1F	Pf growth 48h 4.1µM (no result: NS1 inh)
Cc1cc(C)cc(Nc2nc(-c3ccc(S(=O)(=O)N4CCCC4)cc3)cs2)c1	Pf growth 48h inconclusive
CCOc1ccc2c(c1)-c1c(ssc1=S)C(C)(C)N2C(=O)CSC1=NCCS1	Pf growth 96h 1.7µM, Pf growth 48h inconclusive, NS1 inh inconclusive
CN(C(=S)NCCN1CCOCC1)C(c1ccccc1)c1ccccc1	none (no result: NS1 inh)
COCCn1c(N)c(N(Cc2ccccc2)C(=O)c2ccc3ccccc3c2)c(=O)[nH]c1=O	Pf growth 96h inconclusive, Pf growth 48h 10µM (no result: NS1 inh)
CCO[C@@H]1OC(C(=O)N2CCN(Cc3ccc4c(c3)OCO4)CC2)=C[C@H](c2cn(C(C)=O)c3ccccc23)[C@H]1CCCO	Pf growth 96h 4.1µM, Pf growth 48h 1.3µM
COCCCn1c(SCC(=O)NC2CCCC2)nnc1-c1cccs1	none
COc1ccc(C(=O)/C(C#N)=N/Nc2ccc([N+](=O)[O-])cc2)cc1	Pf growth 96h inconclusive, Pf growth 48h 13µM
Cc1c(C(=O)C(=O)NCc2ccco2)c2ccccc2n1C	none (no result: NS1 inh)
Cc1nn(-c2ccccc2)c(C)c1/C=N/NC(=O)c1ccccc1O	Shiga toxin inh 38.2, Cycloheximide cs 41.7, Pf growth 96h 6.57µM, Pf growth 48h 3.7µM
COCCN(CCOC)S(=O)(=O)c1ccc(C(=O)Nc2nnc(COC)o2)cc1	none (no result: NS1 inh)
CC(=O)c1ccccc1NC(=O)CCNC(=O)c1ccco1	Cycloheximide cs 18.5
CCCc1cc(=O)oc2c3c(cc(OCC(=O)NCc4ccccn4)c12)OC(C)(C)CC3	Pf growth 96h 14.7µM, Pf growth 48h 11.7µM
Cc1cccc(OCC(=O)Nc2nc(-c3ccncc3)cs2)c1	none (no result: Shiga toxin inh, Cycloheximide cs, NS1 inh)
O=C(N/C(=C\c1ccc(Br)cc1)C(=O)N1CCOCC1)c1ccco1	none
Cc1ccc(-c2cc(C(=O)Nc3nn[nH]n3)c3ccccc3n2)cc1	none
CCCC(=O)N(Cc1cc2cccc(C)c2[nH]c1=O)c1ccccc1OC	Pf growth 48h 12µM
COC(=O)CCCNC(=O)c1ccccn1	none
CCN(CC)C(=O)CC(c1ccc(N(C)C)cc1)c1c(OC)cc(OC)c2c(-c3ccccc3)cc(=O)oc12 (stereo unspecified)	Pf growth 96h 2.1µM, Pf growth 48h 3.7µM
CCC(C)C(NC(=O)c1ccccc1NC(=O)c1ccco1)C(=O)NNC(=O)c1ccc(OC)cc1 (stereo unspecified)	Pf growth 96h 8.3µM, Pf growth 48h 9.3µM
NC(=O)c1c(-c2ccc(Cl)cc2Cl)csc1NC(=O)Cc1ccccc1	Cycloheximide cs 15.8, Pf growth 48h inconclusive
O=C(NCc1cccnc1)c1cc(-c2ccccc2)on1	Cycloheximide cs 40.1, Pf growth 96h inconclusive
CC[C@@H]1C(c2ccccc2)=NN(c2ccccc2)[C@H]1C(=O)N1CCOC1=O	none (no result: Pf growth 96h, Pf growth 48h, NS1 inh)
O=C(Nc1cc(N2CCCCC2)ncn1)c1ccc(F)cc1	Cycloheximide cs 26.1, Pf growth 96h inconclusive
CSCc1nnc(NC(=O)c2ccc(S(=O)(=O)N(C)C)cc2)o1	Pf growth 48h inconclusive (no result: NS1 inh)
Nc1nc(Cl)cc(NCCc2ccc(O)cc2)n1	none (no result: NS1 inh)
O=C(CSc1nnnn1-c1cccnc1)Nc1ccccc1F	none
C/C(=N\NC(=O)c1cccs1)c1ccc2c(c1)OCO2	Shiga toxin inh 117, Cycloheximide cs 64
COc1ccc(C(=O)C2CCCN(S(=O)(=O)C(C)C)C2)c(C)c1 (stereo unspecified)	none
O=C(Nc1ccc(Cl)c(S(=O)(=O)N2CCOCC2)c1)c1ccc(OCC2CCCO2)cc1 (stereo unspecified)	Pf growth 96h 4.1µM, Pf growth 48h 12µM (no result: NS1 inh)
Nc1cccc(C(=O)OCC(=O)c2ccccc2)c1	Shiga toxin inh active, Cycloheximide cs 44
C/C(=C\c1ccccc1)CN1CCN(Cc2ccc(C)o2)C(CCO)C1 (stereo unspecified)	Pf growth 96h 2.08µM, Pf growth 48h inconclusive
COc1cc2c(cc1OC)C(c1cc3ccc(C)cc3[nH]c1=O)N(C(=O)c1ccco1)CC2 (stereo unspecified)	Pf growth 48h 13.1µM
COc1ccc(N2CCN(c3ccc(NC(=O)/C=C\C(=O)O)cc3)CC2)cc1	Pf growth 96h inconclusive, Pf growth 48h 3.3µM (no result: Shiga toxin inh)
Cc1cccc(NC(=O)CCCc2ccccc2)c1C	Shiga toxin inh 32, Cycloheximide cs 23
Cc1cccc(C)c1OCCSc1nc2ccccc2n1CC(=O)O	Pf growth 96h 12µM (no result: Shiga toxin inh)
O=C(COC(=O)C1=COCCO1)Nc1cccc(Oc2ccccc2)c1	none (no result: Pf growth 48h)
C=C(C)c1cccc(C(C)(C)NC(=O)N(Cc2ccccc2)Cc2ccco2)c1	none (no result: Pf growth 48h)
O=C(CCCOc1ccccc1)Nc1ccccc1C(F)(F)F	Pf growth 96h inconclusive
COc1ccc2nc(C)cc(Nc3ccc(C)cc3)c2c1	Pf growth 48h inconclusive
CC(C)OC(=O)Nc1ccc(-c2ccc(NC(=O)OC(C)C)cc2Cl)c(Cl)c1	NS1 inh inconclusive
COc1ccc(C)cc1NC(=O)c1ccc(OC(F)F)cc1	none
CCOC(=O)C1=C(COC(=O)CSc2ccc(C)cc2C)NC(=O)NC1C (stereo unspecified)	none (no result: Shiga toxin inh, Cycloheximide cs, NS1 inh)
COc1cc(C2/C(=C(/O)c3ccc(F)cc3)C(=O)C(=O)N2CCCC(=O)O)ccc1O (stereo unspecified)	Pf growth 48h inconclusive
COc1cc(/C=N/N2C(=O)c3ccccc3C2=O)ccc1O	Cycloheximide cs 20
Nc1nc(CN2CCN(c3ccccc3)CC2)nc(Nc2ccc(Cl)cc2)n1	Pf growth 48h inconclusive
Fc1ccccc1-c1nc(-c2cnccc2C(F)(F)F)no1	Cycloheximide cs 15, Pf growth 96h inconclusive, Pf growth 48h inconclusive
